Source: PubChem BioAssay (NCI)
Compounds without any hit were thinned out: in the full panel of roughly 83,000, 20% have a hit.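 Assay: single dose, 48 h. Readout: percent growth (0 = no net growth; negative = cell death). Active: <10.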 Active and inactive are the calls of the source.

Legend:
Experiment in all cases: NCI-60 one-dose screen, 48 h (100 = growth as untreated, 0 = no growth, -100 = all killed)
Details in all cases: 10 µM unless noted
NCI-H23 lung = test system: NCI-H23 lung
NCI-H226 lung = test system: NCI-H226 lung
NCI-H322M lung = test system: NCI-H322M lung
NCI-H460 lung = test system: NCI-H460 lung
HOP-92 NSCLC = test system: HOP-92 NSCLC
NCI-H522 lung = test system: NCI-H522 lung
A549/ATCC NSCLC = test system: A549/ATCC NSCLC
786-0 renal = test system: 786-0 renal
COLO 205 colon = test system: COLO 205 colon
HOP-62 NSCLC = test system: HOP-62 NSCLC

Measured: growth

Cc1c2cccnc2c(C)c2c1c1cc(CO)ccc1n2C
inactive: NCI-H23 lung 30.6% | NCI-H322M lung 26.8% | HOP-92 NSCLC 32.9% | NCI-H522 lung 30.3% | A549/ATCC NSCLC 20.9% | 786-0 renal 22.6% | COLO 205 colon 19.1%
active: NCI-H226 lung -33.4% | NCI-H460 lung 0.162%

C#CCOc1cccc(-c2ncnc3cc(NC(=O)C=C)ccc23)c1
inactive: NCI-H23 lung 69% | NCI-H226 lung 69.9% | NCI-H322M lung 70.3% | NCI-H460 lung 29.1% | HOP-92 NSCLC 14.9% | NCI-H522 lung 10.5% | A549/ATCC NSCLC 44.5% | 786-0 renal 29.9% | COLO 205 colon 24.4%

Clc1c(Cl)[n+](Cc2ccc3ccccc3c2)cn1Cc1ccc2ccccc2c1
inactive: NCI-H23 lung 32.8% | NCI-H226 lung 44.4% | NCI-H322M lung 51% | NCI-H460 lung 26.1% | A549/ATCC NSCLC 52.5%
active: HOP-62 NSCLC -27.6% | HOP-92 NSCLC -12.1% | NCI-H522 lung -52.5% | 786-0 renal -8.06% | COLO 205 colon -73.9%

CN1CCN(Cc2ccc(NC(=O)c3cncc(C#Cc4cnc5ccc(Cl)nn45)c3)cc2C(F)(F)F)CC1
active: NCI-H23 lung -29.5% | NCI-H226 lung -58.3% | NCI-H322M lung -14.2% | NCI-H460 lung -47.3% | HOP-92 NSCLC -16.3% | NCI-H522 lung -12.8% | A549/ATCC NSCLC 4.24% | 786-0 renal -53% | COLO 205 colon -46.1%

CC(=O)/C(=C/c1ccc([N+](=O)[O-])cc1)C(=O)c1ccccc1
inactive: NCI-H23 lung 88.1% | NCI-H226 lung 81.5% | NCI-H322M lung 100% | NCI-H460 lung 107% | HOP-92 NSCLC 70.1% | NCI-H522 lung 52% | A549/ATCC NSCLC 83.6% | 786-0 renal 92.5% | COLO 205 colon 90%

C=C(CNCCc1ccc(O)cc1)[C@@H]1CC[C@]2(CO)CC[C@]3(C)[C@H](CC[C@@H]4[C@@]5(C)CCC(=O)C(C)(C)[C@@H]5CC[C@]43C)[C@@H]12
inactive: NCI-H23 lung 65.7% | NCI-H226 lung 93.1% | NCI-H322M lung 63.2% | HOP-92 NSCLC 35.1% | NCI-H522 lung 29.2% | A549/ATCC NSCLC 26.7% | 786-0 renal 44.7%
active: NCI-H460 lung -48.8% | COLO 205 colon -55.6%

C=C1C(=O)O[C@H]2[C@H]1CC/C(COC(=O)c1cc3cc(Cl)ccc3[nH]1)=C\CC[C@@]1(C)O[C@@H]21
active: NCI-H23 lung -64.9% | NCI-H226 lung -64.2% | NCI-H460 lung 6.97% | HOP-92 NSCLC -80.3% | NCI-H522 lung -81.1% | A549/ATCC NSCLC -67.5% | 786-0 renal -90.5% | COLO 205 colon -77.6%
inactive: NCI-H322M lung 44.3%

O=[N+]([O-])c1cc(NS(=O)(=O)c2ccccc2)ccc1NS(=O)(=O)c1ccccc1
inactive: NCI-H23 lung 112% | NCI-H226 lung 104% | NCI-H322M lung 135% | HOP-62 NSCLC 110% | NCI-H460 lung 93.3% | HOP-92 NSCLC 97.8% | NCI-H522 lung 80.9% | A549/ATCC NSCLC 97.9% | 786-0 renal 102% | COLO 205 colon 109%

CN1CCN(C(=S)SCCCCOc2cc(=O)oc3ccccc23)CC1
inactive: NCI-H23 lung 80.9% | NCI-H226 lung 67.1% | NCI-H322M lung 102% | NCI-H460 lung 93.5% | HOP-92 NSCLC 67.5% | NCI-H522 lung 63.6% | A549/ATCC NSCLC 84.5% | 786-0 renal 96.9% | COLO 205 colon 86.4%

O=C(/C=C/c1ccc(Oc2ccc(Br)cc2)cc1)c1ccc(Br)cc1
inactive: NCI-H23 lung 95.3% | NCI-H226 lung 103% | NCI-H322M lung 95.3% | NCI-H460 lung 105% | HOP-92 NSCLC 91.6% | NCI-H522 lung 91.1% | A549/ATCC NSCLC 94.4% | 786-0 renal 101% | COLO 205 colon 113%

CC1(C)CC[C@]23CC[C@]4(C)[C@H](CC[C@@H]5[C@@]6(C)C/C(=C/c7ccncc7)C(=O)C(C)(C)[C@@H]6CC[C@]54C)[C@H]2[C@H]1OC3
inactive: NCI-H23 lung 91.8% | NCI-H322M lung 90.9% | HOP-62 NSCLC 91% | NCI-H460 lung 75.8% | HOP-92 NSCLC 72.4% | NCI-H522 lung 76.4% | A549/ATCC NSCLC 76.5% | 786-0 renal 88.5% | COLO 205 colon 68.5%

Cc1nn(-c2ccccc2)c(N)c1N=C1NC(=O)/C(=C/c2ccc(Br)cc2)S1
inactive: NCI-H23 lung 75.8% | NCI-H322M lung 83.5% | HOP-62 NSCLC 59.6% | NCI-H460 lung 93.1% | HOP-92 NSCLC 65.6% | NCI-H522 lung 85.4% | A549/ATCC NSCLC 74.3% | 786-0 renal 94.6% | COLO 205 colon 101%

Cc1ccc2nc(NC(=O)CSc3nc(-c4ccccc4)c(C#N)c4nnnn34)sc2c1
inactive: NCI-H23 lung 103% | NCI-H322M lung 108% | HOP-62 NSCLC 97.4% | NCI-H460 lung 104% | HOP-92 NSCLC 106% | NCI-H522 lung 89.4% | A549/ATCC NSCLC 104% | 786-0 renal 114% | COLO 205 colon 121%

CCN1CCN(CC(=O)Nc2nc3ccc(NCc4ccc(F)cc4)cc3s2)CC1
inactive: NCI-H23 lung 90% | NCI-H322M lung 94.3% | HOP-62 NSCLC 91.8% | NCI-H460 lung 98.8% | HOP-92 NSCLC 61.3% | NCI-H522 lung 104% | A549/ATCC NSCLC 99.8% | 786-0 renal 93% | COLO 205 colon 78%

C#CCn1cnc2cnc(Nc3cccc(NC(=O)C=C)c3)nc21
inactive: NCI-H23 lung 95.6% [6.25 µM] | NCI-H322M lung 96.1% [6.25 µM] | HOP-62 NSCLC 78.6% [6.25 µM] | NCI-H460 lung 90.6% [6.25 µM] | HOP-92 NSCLC 32.6% [6.25 µM] | NCI-H522 lung 71.4% [6.25 µM] | A549/ATCC NSCLC 85.3% [6.25 µM] | 786-0 renal 56.8% [6.25 µM] | COLO 205 colon 82.2% [6.25 µM]

COc1ccccc1N(C(C)=O)C1=C(Cl)C(=O)c2ccccc2C1=O
active: NCI-H23 lung -12.1% | NCI-H460 lung 4.81% | HOP-92 NSCLC -14.9% | NCI-H522 lung -78% | A549/ATCC NSCLC 8.36% | COLO 205 colon -11.7%
inactive: NCI-H322M lung 38% | HOP-62 NSCLC 38.6% | 786-0 renal 37.2%

O=C(CC(=O)Nc1cccc(C(=O)O)c1)Nc1cccc(C(=O)O)c1
inactive: NCI-H23 lung 107% | NCI-H322M lung 105% | HOP-62 NSCLC 88.3% | NCI-H460 lung 100% | HOP-92 NSCLC 99.7% | NCI-H522 lung 78% | A549/ATCC NSCLC 85.8% | 786-0 renal 98% | COLO 205 colon 100%

NC(=O)c1cccc([C@@H]2O[C@H](CO)[C@@H](O)[C@H]2O)c1
inactive: NCI-H23 lung 63.7% | NCI-H322M lung 87% | HOP-62 NSCLC 47.7% | NCI-H460 lung 103% | HOP-92 NSCLC 52.4% | NCI-H522 lung 42.2% | A549/ATCC NSCLC 71.6% | 786-0 renal 12.9% | COLO 205 colon 40.5%

Cc1ccc(C)c(/C=C2\CN(C(=O)OC(C)(C)C)C/C(=C\c3cc(C)ccc3C)C2=O)c1
inactive: NCI-H23 lung 49.7% | NCI-H322M lung 93.9% | HOP-62 NSCLC 93.4% | NCI-H460 lung 45.3% | HOP-92 NSCLC 91.3% | NCI-H522 lung 46.1% | A549/ATCC NSCLC 80.5% | 786-0 renal 74.5% | COLO 205 colon 30.9%

Cn1cc(-c2ccc(-c3cn(C)c4ccc(Cl)cc34)[nH]2)c2cc(Cl)ccc21
active: HOP-62 NSCLC 9.58% | NCI-H460 lung -60.2% | HOP-92 NSCLC -36% | NCI-H522 lung -33.8% | A549/ATCC NSCLC -48.3% | COLO 205 colon -91.5%
inactive: NCI-H23 lung 10.9% | NCI-H322M lung 41.4% | 786-0 renal 41%

COc1ccc(/C=C/c2ccc3ccccc3n2)c(OC)c1
inactive: NCI-H23 lung 74.3% | NCI-H226 lung 86.1% | NCI-H322M lung 75.4% | NCI-H460 lung 75.5% | HOP-92 NSCLC 46.8% | NCI-H522 lung 72.5% | A549/ATCC NSCLC 79.6% | 786-0 renal 96.1% | COLO 205 colon 85.9%

CN(C)c1ccc(-c2ccc3c(c2)c(-c2ccccc2)nc(=O)n3C)cn1
active: HOP-92 NSCLC -45.4% | NCI-H522 lung 7.96%
inactive: NCI-H23 lung 71% | NCI-H322M lung 60.9% | HOP-62 NSCLC 36.8% | NCI-H460 lung 19.7% | A549/ATCC NSCLC 45.8% | 786-0 renal 26.2% | COLO 205 colon 28.1%

O=c1nc(-c2ccccc2)c2cc(-c3ccc(C(F)(F)F)nc3)ccc2[nH]1
inactive: NCI-H23 lung 89.5% | NCI-H322M lung 92.9% | HOP-62 NSCLC 106% | NCI-H460 lung 106% | HOP-92 NSCLC 105% | NCI-H522 lung 85.3% | A549/ATCC NSCLC 111% | 786-0 renal 100% | COLO 205 colon 105%

Cc1cn(-c2cc(NC(=O)c3cncc(C#Cc4c(N)ncc5ccc(F)cc45)c3)cc(C(F)(F)F)c2)cn1
inactive: NCI-H23 lung 25% | NCI-H226 lung 36.2% | NCI-H322M lung 65.7% | NCI-H460 lung 49.2% | NCI-H522 lung 58.1% | A549/ATCC NSCLC 61.3% | 786-0 renal 77.1% | COLO 205 colon 11.6%
active: HOP-92 NSCLC -8.98%

Oc1c(CN2CCC(N3CCCCC3)CC2)cc(Cc2cc(CN3CCC(N4CCCCC4)CC3)c(O)c3ncccc23)c2cccnc12
inactive: NCI-H23 lung 39.3% | NCI-H322M lung 19.7% | HOP-62 NSCLC 18.6% | HOP-92 NSCLC 30.5% | A549/ATCC NSCLC 22.9% | 786-0 renal 24.4%
active: NCI-H460 lung 5.8% | NCI-H522 lung -34.7% | COLO 205 colon -3.12%

O=C(C1=Cc2cc3ccccc3n2Cc2cnnn21)c1ccc(O)cc1
inactive: NCI-H23 lung 75.6% | NCI-H322M lung 89.4% | HOP-62 NSCLC 55.7% | NCI-H460 lung 27.8% | HOP-92 NSCLC 84.4% | NCI-H522 lung 36.7% | A549/ATCC NSCLC 50.7% | 786-0 renal 81.8% | COLO 205 colon 75.5%

C/C=C(\C)C(=O)N[C@H]1C(O)C[C@]2(C)C3CC[C@@]4(C)C(CC[C@@H]4C(C)N(C)C)C3CCC2C1O (some centres undefined)
inactive: NCI-H23 lung 68.7% | NCI-H226 lung 115% | NCI-H322M lung 65.2% | NCI-H460 lung 30.7% | HOP-92 NSCLC 46.6% | NCI-H522 lung 90.6% | A549/ATCC NSCLC 81.6% | 786-0 renal 68.4% | COLO 205 colon 29.4%

Cc1nc2sc(C(=O)Nc3cccc(Br)c3C)c(N)c2cc1C(O)c1ccccc1 (centres undefined)
inactive: NCI-H23 lung 18.5% | NCI-H322M lung 42.2% | HOP-62 NSCLC 21.2% | HOP-92 NSCLC 24% | 786-0 renal 15.5%
active: NCI-H460 lung -0.559% | NCI-H522 lung 2.97% | A549/ATCC NSCLC 9.65% | COLO 205 colon -51.6%
